Sampled rows, rich in hits. Any-hit rate of the full collection: about 12%.
HP1b binding inh – HP1-beta chromodomain-methylated histone interaction inhibition; AlphaScreen HP1-beta / biotin-H3K9me3 peptide binding; AID 540317; Potency, µM (titrated, usually from 114 µM), for the others: top-dose activity change, negative = inhibition, actives largely listed as inhibitors; P83916; 0.56% of 390,000 active; note: nearly all actives have a fitted effect of over 70% in size
Target sequence (P83916 whole entry, looked up): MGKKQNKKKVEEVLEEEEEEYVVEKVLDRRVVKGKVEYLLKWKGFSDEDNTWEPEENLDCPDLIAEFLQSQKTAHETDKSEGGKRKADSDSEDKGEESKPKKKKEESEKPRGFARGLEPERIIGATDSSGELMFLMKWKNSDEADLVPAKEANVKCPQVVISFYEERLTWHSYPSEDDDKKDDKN
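Compound inhibition of the preformed complex between 50 nM HP1-beta and 50 nM biotinylated H3K9me3 peptide was read by AlphaScreen. Buffer was PBS pH 7.4 with 0.01% Tween-20. Incubations ran 30 min at room temperature, with 10 ug/mL donor/acceptor beads.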
Sfp PPTase inh – inhibitors of Bacillus subtilis Sfp phosphopantetheinyl transferase; Q9F4F7; Biochemical Sfp PPTase activity, qHTS; 3.5% of 310,000 active; Potency, µM, without a hit: largest response in the series, negative = inhibition, most hits filed as inhibitors;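 note: the enzyme is Sfp with the accession as filed and its product quenches rhodamine fluorescence; 0% = enzyme reaction without inhibitor and -100% = no enzyme wells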
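Reaction rates are the 30-min fluorescence difference (ex 525, em 598 nm) in wells containing 15 nM Sfp, 5 uM rhodamine-CoA and 12.5 uM BHQ-2-YbbR at pH 7.6 with 10 mM MgCl2.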
JMJD2A Tudor inh – blocks the human JMJD2A Tudor domain | O75164 | AlphaScreen JMJD2A-Tudor / H3K4me3 peptide binding | Potency, µM (top dose mostly 114 µM), without a hit: at the highest dose activity change, negative = inhibition, actives largely listed as inhibitors | 4.4% of 390,000 active; note: % is set by controls: 0 for no effect and ±100 for the full control effect; nearly all actives have a fitted effect of over 50% in size
G9a block – inhibitors of human histone lysine methyltransferase G9a | Q96KQ7 | G9a H3K9 monomethylation, AlphaScreen, 2 h | Potency, µM (doses to about 102 µM), without a hit: at the top dose activity, negative = inhibition, hits mostly inhibitors | 8.8% of 350,000 active | AID 504332; note: % is set by controls: 0 for no effect and ±100 for the full control effect; nearly all actives have a fitted effect of over 75% in size
Target sequence (Q96KQ7 913-1193 limits assumed): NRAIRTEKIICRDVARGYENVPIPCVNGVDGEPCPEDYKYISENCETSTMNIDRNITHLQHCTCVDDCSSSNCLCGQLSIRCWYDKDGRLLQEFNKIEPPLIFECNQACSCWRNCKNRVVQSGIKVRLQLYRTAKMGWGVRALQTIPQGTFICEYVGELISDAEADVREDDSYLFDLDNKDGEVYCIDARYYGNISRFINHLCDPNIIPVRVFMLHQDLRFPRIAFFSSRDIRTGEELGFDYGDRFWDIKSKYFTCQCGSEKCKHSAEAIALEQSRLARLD
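G9a (20 nM) preincubated 15 min RT with compounds, then 500 nM biotinylated H3K9 peptide and 20 uM SAM added; 2 h RT reaction. Monomethyl-H3K9 product detected by AlphaScreen with anti-H3K9me1 antibody, streptavidin donor and anti-rabbit IgG acceptor beads.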
BAZ2B block – inhibitors of human BAZ2B bromodomain; Potency, µM (highest dose often 114 µM), without a hit: top-dose activity change, negative = inhibition, usual class: inhibitors; 4.4% of 360,000 active; Q9UIF8; AlphaScreen BAZ2B-H3K14Ac peptide displacement; note: % is set by controls: 0 for no effect and ±100 for the full control effect; nearly all actives have a fitted effect of over 60% in size
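Compounds, titrated to a top concentration of 110 uM, were incubated 30 min at room temperature with preformed BAZ2B/acetyl-K14 H3 peptide complex (50 nM each). Proximity signal was measured by AlphaScreen after 20 min with beads.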
L3MBTL1 block – blocks human L3MBTL1 | AlphaScreen L3MBTL1–H3K9me1 peptide binding | 0.66% of 230,000 active | Potency, µM (doses to about 57.1 µM), for inactives: at the top dose activity, negative = inhibition, actives largely listed as inhibitors | Q9Y468; note: % is set by controls: 0 for no effect and ±100 for the full control effect; nearly all actives have a fitted effect of over 60% in size
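L3MBTL1 (50 nM) pre-complexed 30 min with biotinylated H3(1-15)K9me1 peptide (75 nM), then compounds added for 30 min at room temperature; AlphaScreen streptavidin donor/nickel chelate acceptor beads (10 ug/mL final) read after 30 min dark incubation.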
* hit, by the source's call; [ ] = dose if it differs, or a comment. Calls come from the whole dose curve; as a rule, active = well fitted curve in the direction sought with a large enough effect; inconclusive = small, poorly fitted or top-dose-only effect, or another doubt; inactive = no such curve, though single readings can be large; an effect the other way counts as inactive or inconclusive. Potency is the fitted concentration of half-maximal effect.

Results for Cc1ccc(S(=O)(=O)N2CCOCC2)cc1NC(=O)CSc1nc(N)cc(=O)[nH]1 ?
HP1b binding inh: 33%; Sfp PPTase inh: 71µM*; JMJD2A Tudor inh: 0%; BAZ2B block: 1%; L3MBTL1 block: 12%

What do the screens show for `Cc1ccc(-n2[nH]c(C)c(C=Nc3cc(C)ccn3)c2=O)cc1`?
HP1b binding inh: 19%; Sfp PPTase inh: -3%; JMJD2A Tudor inh: -32%; G9a block: inconclusive; BAZ2B block: -29%; L3MBTL1 block: -8%

How did COC(=O)C1=C(C)N(Cc2cccnc2)C(=O)/C1=C\c1cccs1 do in these assays?
Sfp PPTase inh: -16%; BAZ2B block: 28µM*; L3MBTL1 block: inconclusive

How did CN(CCOc1ccccc1)C(=O)c1ccc(Cl)c(S(=O)(=O)N2CCCCC2)c1 do in these assays?
HP1b binding inh: 26%; JMJD2A Tudor inh: -8%; G9a block: 20%[12.7 µM]; BAZ2B block: 8%; L3MBTL1 block: -1%

What do the screens show for `NC(=O)[C@@H]1CCOc2c(I)cc([N+](=O)[O-])cc2C(=O)N[C@@H](CO)C(=O)NCC(=O)N1`?
HP1b binding inh: 40%; Sfp PPTase inh: 9%; JMJD2A Tudor inh: -17%; G9a block: 45µM*; BAZ2B block: -8%; L3MBTL1 block: 4%

Results for COc1ccc(-c2noc(C(=O)NCc3ccc(F)cc3)n2)cc1OC ?
HP1b binding inh: 44%; Sfp PPTase inh: 12%; JMJD2A Tudor inh: -1%; G9a block: -1%; BAZ2B block: -14%; L3MBTL1 block: 0%

How did COC(=O)c1ccc(NC(=O)c2ccc3c(c2)NC(=O)C2CCCN32)cc1 (configuration not stated) do in these assays?
G9a block: 10µM*; BAZ2B block: 50µM*; L3MBTL1 block: inconclusive

How did COc1ccc(Oc2c(O)c3ccccc3n(C)c2=O)cc1 do in these assays?
HP1b binding inh: 8%; Sfp PPTase inh: inconclusive; JMJD2A Tudor inh: -10%; G9a block: 45µM*; BAZ2B block: -2%; L3MBTL1 block: 3%

What do the screens show for `COC(=O)c1cccnc1`?
Sfp PPTase inh: 3%; G9a block: inconclusive

How did CC(=O)c1sc(-c2ccc(Cl)cc2)nc1C do in these assays?
HP1b binding inh: 66%; Sfp PPTase inh: 7%; JMJD2A Tudor inh: 11%; G9a block: 2%; BAZ2B block: -6%; L3MBTL1 block: 1%[11.4 µM]

Results for CCN1CCN(CC2CC3C=CC2C3)CC1 (configuration not stated) ?
HP1b binding inh: inconclusive; Sfp PPTase inh: inconclusive; JMJD2A Tudor inh: 1.3µM*; G9a block: inconclusive; BAZ2B block: 50µM*; L3MBTL1 block: -5%

Results for CCCCCCCC/C=C\CCCCCCCC(=O)NCCc1ccc(O)c(O)c1 ?
HP1b binding inh: -12%; Sfp PPTase inh: 9%; JMJD2A Tudor inh: 35µM*; G9a block: inconclusive; BAZ2B block: -8%; L3MBTL1 block: -9%

What do the screens show for `COc1ccccc1-n1c(C)cc(/C=C2/C(=N)N3C(=NC2=O)SN=C3S(C)(=O)=O)c1C`?
HP1b binding inh: 10%; Sfp PPTase inh: -15%; JMJD2A Tudor inh: -36%; G9a block: 50µM*

Results for CC(C)CCN=Cc1c(O)n(-c2ccccc2)c(=O)c2ccccc12 ?
HP1b binding inh: -23%; Sfp PPTase inh: 56µM*; JMJD2A Tudor inh: inconclusive; G9a block: -2%[59 µM]; BAZ2B block: -34%

Results for CCCCc1nc2ccccc2c(NC(=O)CNC(C)(C)C)c1CCC ?
HP1b binding inh: -21%; Sfp PPTase inh: inconclusive; JMJD2A Tudor inh: 10µM*; G9a block: 8.9µM*; BAZ2B block: 50µM*

Results for CCCCCOC(=O)Cn1c(=O)oc2ccccc21 ?
HP1b binding inh: 53%; Sfp PPTase inh: -12%; JMJD2A Tudor inh: 25%; G9a block: -12%[59 µM]; BAZ2B block: 15%; L3MBTL1 block: 14%

Results for Cc1ccc(NS(=O)(=O)c2ccc(-c3ccccc3)cc2)cc1C ?
JMJD2A Tudor inh: -13%

What do the screens show for `O=C(Nc1nc2ccccc2s1)C1CCN(S(=O)(=O)c2cc([N+](=O)[O-])ccc2Cl)CC1`?
HP1b binding inh: -20%; Sfp PPTase inh: 0%; JMJD2A Tudor inh: inconclusive; G9a block: inconclusive; BAZ2B block: 28µM*

Results for O=C(O)CCC(=O)c1cccc2ccccc12 ?
HP1b binding inh: 31%; Sfp PPTase inh: -1%; JMJD2A Tudor inh: -12%; G9a block: 15%[59 µM]; BAZ2B block: 9%; L3MBTL1 block: 4%

What do the screens show for `COc1ccc(CNc2cc(-c3ccoc3)ncn2)c(OC)c1`?
Sfp PPTase inh: 45µM*; G9a block: 3%[0.501 µM]

What do the screens show for `Cc1cc(N2CCN(c3ccccc3)CC2)nc(-n2nc(C)cc2C)n1`?
HP1b binding inh: 16%; Sfp PPTase inh: 8%; JMJD2A Tudor inh: 45µM*; G9a block: 11%[2.33 µM]; BAZ2B block: inconclusive; L3MBTL1 block: -19%

What do the screens show for `O=C(O)CSCC(=O)NCc1cccc(C(F)(F)F)c1`?
HP1b binding inh: 45%; Sfp PPTase inh: 5%; JMJD2A Tudor inh: -5%; G9a block: inconclusive; BAZ2B block: -27%; L3MBTL1 block: 2%

Results for O=C(CN1CCSC1=O)Nc1ccc(N2CCOCC2)cc1 ?
HP1b binding inh: -10%; JMJD2A Tudor inh: -19%; G9a block: inconclusive; BAZ2B block: 6%; L3MBTL1 block: -1%

What do the screens show for `COc1ccccc1C(=O)NC(=O)COC(=O)c1nccnc1N`?
HP1b binding inh: 11%; JMJD2A Tudor inh: 40µM*; L3MBTL1 block: -16%

How did O=C(NNC(=O)c1ccc(-n2cncn2)c([N+](=O)[O-])c1)c1ccc(Cl)cc1 do in these assays?
HP1b binding inh: 37%; JMJD2A Tudor inh: -9%; G9a block: 9%[0.501 µM]; BAZ2B block: 11%; L3MBTL1 block: 3%

Results for Cc1ccc(O)c(N=CC2=C(O)c3ccccc3C2=O)c1 ?
HP1b binding inh: -33%; Sfp PPTase inh: -27%; JMJD2A Tudor inh: inconclusive; G9a block: 32µM*; BAZ2B block: 40µM*; L3MBTL1 block: inconclusive
